Compounds with a hit are over-represented: about 5.4% of the library has one in this group of screens.
IMPase cell inh = qHTS Assay for Identifying the Cell-Membrane Permeable IMPase Inhibitors; Inositol monophosphatase 1 (Rattus norvegicus), P97697; CHO-M1 cells, IP1 accumulation, HTRF TR-FRET ratio; inhibition (IP1 accumulation), % at 46.1 µM; 120,000 tested, under 10 active; active means well fitted curve in the direction sought with a large enough effect in the signal ratio, not every such curve was filed as active; inconclusive means small, poorly fitted or top-dose-only effect, or a change in a side signal; inactive means no such curve, though single readings can be large or run the other way; the % refers to the signal ratio;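 further: cells stimulated with carbachol in lithium chloride buffer; higher means more IMPase inhibition seen as more IP1 and lower FRET ratio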
Target sequence (P97697 whole entry, looked up): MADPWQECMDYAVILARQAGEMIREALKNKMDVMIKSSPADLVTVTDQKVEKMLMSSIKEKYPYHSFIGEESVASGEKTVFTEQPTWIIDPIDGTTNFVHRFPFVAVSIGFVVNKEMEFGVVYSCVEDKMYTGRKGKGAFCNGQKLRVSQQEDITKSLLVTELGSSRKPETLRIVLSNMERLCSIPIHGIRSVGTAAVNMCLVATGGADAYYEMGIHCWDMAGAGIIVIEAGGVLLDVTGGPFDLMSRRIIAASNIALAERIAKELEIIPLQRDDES
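CHO-M1, 2000 cells/well, cultured 16–30 h; cpd up to 46 uM; carbachol (50 uM solution, stimulation buffer w/ 50 mM LiCl, pH 7.4), 30 min 37C; IP-One TR-FRET, 10 min RT; Ex 320/Em 665, 620; Hill-fit AC50.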
ALOX15B inhib = qHTS Assay for Inhibitors of 15-hLO-2 (15-human lipoxygenase 2) | Potency, µM (doses to about 57.1 µM), hits mostly inhibitors | AID 881, 2007 | Polyunsaturated fatty acid lipoxygenase ALOX15B (Homo sapiens), O15296 | 110,000 compounds, 0.56% hits | purified 15hLO-2, xylenol orange hydroperoxide absorbance; further: nearly all actives have a fitted effect of over 60% in size
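Enzyme 50 nM, AA 45 uM, 25 mM Hepes pH 7.5 + 0.01% Triton X-100; cpd preinc 15 min RT, rxn 90 min RT; stop/detect with 200 uM XO + 300 uM Fe(II) in 50 mM H2SO4, 30 min; A573/A405.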
PNC assembly inh = High Content Assay for Compounds that inhibit the Assembly of the Perinucleolar Compartment; PC3M PTB-GFP, PNC prevalence imaging, 16 h; active compounds read low; activity change (PNC), negative = inhibition, % at 10 µM; 140,000 compounds, 3.1% hits; AID 2417, 2010;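 active means readout at or below -70, meaning at least 70% loss of cells showing the perinucleolar compartment, a nuclear body marking cancer cells; inconclusive means readout between -30 and a set limit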
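PC3M cells stably expressing PTB-GFP, 750–1000 cells/well, treated 16 h at 37 °C with compound (23 nl of library stock), in duplicate. After paraformaldehyde fixation and Hoechst stain, imaged at 20x; PNC prevalence scored by image analysis.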
HPGD block = qHTS Assay for Inhibitors of HPGD (15-Hydroxyprostaglandin Dehydrogenase); Potency, µM, actives largely listed as inhibitors; 15-hydroxyprostaglandin dehydrogenase [NAD(+)] (Homo sapiens), P15428; 150,000 compounds, 4.3% hits; purified HPGD, NADH fluorescence kinetic, PGE2 substrate; AID 894, 2007; active means well fitted inhibition curve with a large enough effect, not every such curve was filed as active; inconclusive means small, poorly fitted or top-dose-only effect, or another doubt; inactive means no such curve, though single readings can be large or run the other way
Target sequence (P15428 whole entry, looked up): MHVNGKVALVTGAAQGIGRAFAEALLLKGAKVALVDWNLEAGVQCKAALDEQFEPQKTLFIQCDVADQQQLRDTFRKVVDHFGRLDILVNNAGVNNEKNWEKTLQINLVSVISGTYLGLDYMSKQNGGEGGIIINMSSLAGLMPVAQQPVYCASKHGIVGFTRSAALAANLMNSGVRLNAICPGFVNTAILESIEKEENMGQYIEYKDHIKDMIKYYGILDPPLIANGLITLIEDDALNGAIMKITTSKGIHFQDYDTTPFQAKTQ
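NADH formation kinetics: reaction with 30 uM PGE2 and 1 mM NAD+ (final), 20 nM enzyme, Tris-HCl pH 8 with Tween 20, after 15 min compound preincubation at room temperature. Fluorescence change, last versus first of five reads.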
12-hLO inh = qHTS Assay for Inhibitors of 12-hLO (12-human lipoxygenase). 150,000 compounds, 0.12% hits. Potency, µM (doses to about 57.1 µM), most hits filed as inhibitors. purified 12-hLO, xylenol orange hydroperoxide absorbance. AID 1452, 2008; further: nearly all actives have a fitted effect of over 55% in size
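150 nM 12hLO, 25 mM Hepes pH 7.0 + 0.01% Triton X-100; cpd preinc 15 min RT; 40 uM arachidonic acid, 30 min RT; Fe-XO 30 min; A573/A405 ratio as read-out.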
IMPase Li cell = qHTS Assay for Identifying the Cell-Membrane Permeable IMPase Inhibitors: Potentiation with Lithium | Potency, µM (top dose mostly 59.4 µM), usual class: inhibitors | 210,000 compounds, 0.35% hits | CHO-M1 cells, IP1 TR-FRET (IP-One), carbachol + lithium;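 further: IP1 builds up when IMPase is blocked and the TR-FRET signal falls; nearly all actives have a fitted effect of over 50% in size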
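CHO-M1, 2000 cells/well, 16–30 h culture; cpd + low Li+, 30 min 37C; lysis with d2-IP1/Eu-anti-IP1 Ab, 10 min RT; TR-FRET 665/620 ratio and 620 channel; AC50 via Hill.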
A number is an active result; i = inactive; ? = inconclusive; nt = no result shown; [ ] = dose if it differs, or a comment. Unless noted, the call rests on the fitted dose curve; in most records, active means well fitted curve in the direction sought with a large enough effect; inconclusive means small, poorly fitted or top-dose-only effect, or another doubt; inactive means no such curve, though single readings can be large; an effect the other way counts as inactive or inconclusive.

SMILES | IMPase cell inh | ALOX15B inhib | PNC assembly inh | HPGD block | 12-hLO inh | IMPase Li cell
Cc1noc(C)c1C(=O)N1CCC[C@@]2(CCN(Cc3cc(C(F)(F)F)cc(C(F)(F)F)c3)C2)C1 | nt | i | nt | i | i | i
Cc1cc(C)c(S(=O)(=O)Nc2ccc3c(c2)CCC3)c(C)c1 | nt | nt | -89.1 | i | i | i
CN(C)c1ccc(N/C=C/C(=O)c2ccccc2)cc1 | i | ? | ? | i | i | i
Cc1cc(C(=O)N/N=C/c2cn[nH]c2-c2ccccc2)cs1 | nt | nt | -113.8 | i | i | i
O=C(NCc1ccccn1)c1ccc(Cl)cc1Cl | i | i | ? | 20µM | i | i
O=C(N[C@H]1CCCc2ccccc21)O[C@@H]1C(=O)c2cc(Br)ccc2O[C@H]1c1ccc2c(c1)OCO2 | nt | nt | nt | i | nt | i
Nc1ccc2nc(NC(=O)C3CCCCC3)sc2c1 | nt | nt | nt | nt | nt | i
CC1Cc2ccccc2N1C(=O)COC(=O)C1(c2ccccc2F)CCCC1 (centres undefined) | i | nt | -90.4 | i | i | i
O=[N+]([O-])c1ccccc1-c1cc(-c2cc(Cl)ccc2O)n[nH]1 | nt | nt | i | 11µM | i | i
COc1cc2c(cc1NC(=S)NC(=O)/C=C/c1ccco1)oc1ccccc12 | nt | nt | i | i | i | i
Cc1ccc2c(c1)c(=O)c1ccccc1n2CCCC(=O)Nc1c(F)cccc1F | i | nt | nt | nt | nt | nt
Oc1ccc(Cl)cc1C=Nc1cnc2ccccc2c1 | nt | i[11.4 µM] | nt | ? | i[11.4 µM] | i
Cc1ccc(CSc2nnc(Nc3ccc(C)cc3)s2)cc1 | i | i | i | i | i | i
O=C(Nc1ccc(-c2cn3ccsc3n2)cc1)C1COc2ccccc2O1 (centres undefined) | i | i | -94 | i | i | i
Cc1ccc(-c2cc(C(=O)NN3CCOCC3)c3cc(Br)ccc3n2)o1 | nt | nt | nt | nt | nt | i
COc1ccc(-n2c(SCC(=O)N3CCCC(C)C3)nnc2-c2cccnc2)cc1 (centres undefined) | i | i | i | nt | i | nt
COc1cc(C2C3C(C)N(C)C(=O)N(C)C3N(C)C(=O)N2C)ccc1O (centres undefined) | i | i | -100 | i | i | i
CCn1nc(CC(=O)Nc2nnc(CC(=O)N3CCCCC3)s2)c2ccccc2c1=O | i | i | i | 22.4µM | i | i
O=C(CN1CCN(CCO)CC1)Nc1ccccc1 | i | nt | -100.0 | i | i | i
CCOc1ccc(-c2nc(=S)[nH][nH]2)cc1 | i | ? | i | ? | i | i
COc1cccc(-c2ccc(=O)n(CC(=O)Nc3cc4c(cc3NC(C)=O)OCCO4)n2)c1 | i | i | i | i | i | i
CCOc1ccccc1NC(=O)CN(c1ccc(C)cc1)S(=O)(=O)c1c(C)noc1C | i | i | -132 | i | i | i
CN(C)C(=O)c1ccc(NC(=O)c2ccccc2Sc2ccccc2C#N)cc1 | nt | nt | i | 18µM | i | i
COc1ccc2c(c1)C(=O)[C@@H](OC(=O)NCc1ccco1)[C@H](c1ccc(OC)c(Br)c1)O2 | nt | nt | nt | i | nt | i
C/C(CCc1oc2ccc(Br)cc2c1-c1ccc(C)o1)=N/O | nt | nt | i | 20µM | i | i
SMILES | IMPase cell inh | ALOX15B inhib | PNC assembly inh | HPGD block | 12-hLO inh | IMPase Li cell
Cc1ccccc1CSCCC(=O)NCCc1ccccc1 | nt | nt | nt | nt | nt | i
S=c1[nH]nc(-c2ccncc2)n1/N=C/c1ccccc1 | i | nt | i | 31.6µM | i | i
N=C(N)c1ccc(N2CCN(C3CCN(CC(=O)O)CC3)CC2)cc1 | nt | i | nt | i | i | i
CCn1c2ccccc2c2cc(CN3CCN(Cc4ccc(Cl)cc4)CC3)ccc21 | i | nt | nt | nt | nt | nt
Cc1cc(C)c(NC(=O)CN2C(=O)NC3(CCCCC3)C2=O)c(Cl)c1 | i | i | i | i | i | i
CCOC(=O)CSc1n[nH]c(-c2ccco2)n1 | i | i | i | ? | i | i
O=C(O)CCCC/C=C\C[C@@H](O)/C=C/C=C/C=C\[C@@H](O)CCCC(=O)O | nt | nt | nt | i | i | i
CC/C=C1/OC(=O)c2ccccc21 | nt | i | nt | i | i | i
Cc1cccc(-c2n[nH]c(=S)n2/N=C/c2ccc(C)s2)c1 | nt | nt | ? | 3.98µM | i | i
Cc1nn(CC(=O)Nc2ccc3c(c2)nc(CN2CCCC2)n3C)c(=O)c2ccccc12 | i | i | -100 | i | i | i
